Results on 40 compounds are retold here after PubChem BioAssay (NCATS).

SMILES strings stand for the structures. Results filed as inconclusive are left out. Calls of active or inactive are those of the source. The call rests on the fitted dose curve; in most records, active means well fitted activation curve with a large enough effect; inconclusive means small, poorly fitted or top-dose-only effect; inactive means flat fitted curve, though single readings scatter.

The test in a line: Validation screen for small molecules that induce DNA re-replication in SW480 colon adenocarcinoma cells (AID 504364). Conditions: DNA re-replication phenotype (high-content imaging); series mostly up to 46.1 µM. An excerpt:
H Molecular Libraries Probe Production Network [MLPCN]
NIH Chemical Genomics Center [NCGC]
Assay Provider: Melvin DePamphilis, NICHD, NIH
Eukaryotic cells normally restrict genome duplication to once per cell division. When this process is aberrant, DNA re-replication occurs when cells reinitiate DNA replication before the first round of replication is complete. DNA re-replication induces the DNA damage response, arrests cell proliferation, and triggers apoptosis. The cell cycle components cyclin A, Cdt-1, Cdc6 and geminin are critical regulators of this process and their misregulation results in DNA re-replication in normal and cancer cells. To identify compounds that induce re-replication in normal cells, an image-based assay was used to measure DNA content of nuclei, as detected by the fluorescent DNA binding dye, Hoechst. Cell nuclei were imaged by a fluorescence scanning plate imager and compounds that induce DNA re-replication were identified by the increase of nuclei with elevated fluorescence intensity.#
For screening, 250 cells in 5 uL/well were dispensed into black clear 1536-well plates (Aurora) using a solenoid-based dispenser. Following transfer of 23 nL compound or DMSO vehicle by a pin tool, the plates were incubated 48 hr at 37 C and 5% CO2. After addition of 1 uL/well Hoescht stain, the plates were incubated 40 min at 37 C, 5% CO2 and total intensity of fluorescent objects (nuclei) were enumerated by an Acumen Explorer Ex3 (TTP LabTech) fluorescence scanning plate imager (405 nm excitation, 500-530 nm emission).
Keywords: NIH Roadmap, MLPCN, MLI, MLSMR, qHTS, NCGC, DNA replication, cancer
For the compound `Cc1nccc2c1[nH]c1ccccc12`, the compound was called inactive.
Regarding `C[C@@H]1O[C@H](C[N+](C)(C)C)C[C@H]1O`, the compound was called inactive.
Under `CCCN1CCC[C@H](c2cccc(O)c2)C1` stands “inactive”; under `C[C@@H](N)Cc1cnc[nH]1`, “inactive”; under `NC(=NCCC[C@H](N)C(=O)O)N[N+](=O)[O-]`, “inactive”.
To `CCCN1CCO[C@@H]2c3cc(O)ccc3OC[C@H]21` belongs “inactive”; to `CCCN(CCC)[C@@H]1CCc2ccc(O)cc2C1`, “inactive”; to `C[C@]12CCC3C(CC[C@H]4C[C@H](O)CC[C@]34C)C1CC[C@@H]2C(=O)CO` (stereo not given in full), “inactive”.
Regarding `NC(N)=NOCCC(N)C(=O)O` (stereo not given), the outcome was inactive.
Under `C=CCN1CC[C@]23CCCCC2[C@H]1Cc1ccc(O)cc13` (stereo not given in full) stands “inactive”; under `CNCCc1c[nH]c2ccc(O)cc12`, “inactive”.
To `CC(Cc1ccc(O)cc1)NCC(O)c1cc(O)cc(O)c1` (stereo not given) belongs “inactive”; to `C#CCOC(=O)C1=CCCN(C)C1`, “inactive”.
To `CC(C)NC(C)Cc1ccc(I)cc1` (stereo not given) belongs “inactive”; to `CC(=O)[C@H]1CCC2C3CC[C@H]4C[C@H](O)CC[C@]4(C)C3CC[C@@]21C` (stereo not given in full), “inactive”.
Regarding `CCCN(CCC)C1CCc2ccc(O)cc2C1` (stereo not given), the compound was classed as inactive.
On to `NC(=O)CN1CC(O)CC1=O` (stereo not given), for which the call was inactive.
To `CN[C@@H]1C[C@@H](c2ccc(Cl)c(Cl)c2)c2ccccc21` belongs “inactive”; to `CN1C2CCC1CC(OC(=O)c1cc(Cl)cc(Cl)c1)C2` (stereo not given), “inactive”; to `NC(CCP(=O)(O)O)C(=O)O` (stereo not given), “inactive”.
To `O=C1CCCN1CC#CCN1CCCC1` belongs “inactive”; to `O=C(Cc1ccc(Cl)c(Cl)c1)N1CCCCC1CN1CCCC1` (stereo not given), “inactive”.
`CN[C@@H](C)[C@H](O)c1ccccc1`: the call was inactive.
Under `O=C(O)Cc1cnc[nH]1` stands “inactive”.
On to `COc1cc(C(O)CN)ccc1O` (stereo not given), for which the compound was called inactive.
On to `NC(CP(=O)(O)O)C(=O)O` (stereo not given), for which the compound was called inactive.
To `Clc1cnc(Oc2ccc(Oc3ncc(Cl)cc3Cl)cc2)c(Cl)c1` belongs “inactive”; to `CC[C@@H]1C(=O)OC[C@@H]1Cc1cncn1C`, “inactive”.
To `NCc1cc(=O)[nH]o1` belongs “inactive”; to `NC1CC1c1ccccc1` (stereo not given), “inactive”; to `CCCCc1ccc(C(=O)O)nc1`, “inactive”.
As to `CC[C@@]1(O)C(=O)OCc2c1cc1n(c2=O)Cc2cc3ccccc3nc2-1`, the call was inactive.
`CC1=NN=C(c2ccc(N)cc2)c2cc3c(cc2C1)OCO3`: the compound was called inactive.
Take `c1ccc2sc(C3(N4CCCCC4)CCCCC3)cc2c1`: the call was inactive.
To `Cc1c(C(=O)c2cccc3ccccc23)c2cccc3c2n1[C@H](CN1CCOCC1)CO3` belongs “inactive”; to `CC(C)Oc1cccnc1N(C)C1CCN(Cc2ccccc2)CC1`, “inactive”.
Regarding `NC1CCc2cc(O)c(O)cc2C1` (stereo not given), the result was inactive.
For `Cn1cnc(CCN)c1`, the outcome was inactive.
For `S=C(NC1CCCCC1)N1CCC(c2cnc[nH]2)CC1`, the call was inactive.
As for `C[N+](C)(C)CC(=O)O`, the outcome was inactive.
